High-throughput results deposited in PubChem BioAssay by National Center for Advancing Translational Sciences (NCATS).
HTT-AS promoter – activators of huntingtin-antisense promoter activity; 48,000 tested, 0.24% active; HEK293 HTT-AS promoter firefly luciferase reporter, 24 h; response scale: percent change from vehicle, -100% = no light; Potency, µM (top dose mostly 57.5 µM), for inactives: at the top dose activity change, positive = activation, most hits filed as activators; note: potency is the fitted concentration of half-maximal effect; nearly all actives have a fitted effect of over 55% in size
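HEK293 cells carrying firefly luciferase reporters were seeded at 2,500 per well in Opti-MEM and cultured for 24 h. They were then treated with compounds at up to 57.5 uM final for 24 h at 37 degrees C before Dual-Glo luminescence readout.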
p53null 32C tox – kills p53 null cells at the permissive temperature; H1299-neo p53 null cells, ATP luminescence, 24 h, 32C; Potency, µM (series often up to 46.1 µM), for the others: at the top dose activity change, negative = cytotoxicity, usual class: cytotoxic; 55,000 tested, 0.62% active;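 note: potency is the fitted concentration of half-maximal effect; 0% = DMSO only and -100% = full killing by 100 µM tamoxifen; nearly all actives have a fitted effect of over 55% in size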
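We seeded p53-null H1299-neo cells, incubated them overnight at 37C, and added compounds across a range up to 46 uM. After 24 hours at 32C, ATP reagent was applied for 20 min at room temperature and luminescence recorded.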
HTT prom inh – inhibits huntingtin promoter activity; AID 1508623; 48,000 tested, 0.93% active; HEK293 HTT promoter firefly luciferase reporter, 24 h; Potency, µM (titrated, usually from 57.5 µM), inactives show at the top dose activity change, negative = inhibition, hits mostly inhibitors; note: potency is the fitted concentration of half-maximal effect; nearly all actives have a fitted effect of over 50% in size
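Firefly luciferase signal from promoter-reporter HEK293 cells was scaled between vehicle (0%) and zero RLU (-100%). Compounds were tested at final concentrations of up to 57.5 uM over 24 h at 37 degrees C. PTC124 at 50 uM final served as control inhibitor.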
DRV1 agonist – GPR32 (DRV1) agonism, beta-arrestin recruitment. CHO-K1 GPR32 beta-arrestin PathHunter luminescence, 90 min; zero percent set by DMSO-only wells. 48,000 tested, 2.5% active. O75388. activation, % at 76.9 µM. AID 1346428;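 active = activation of at least 60% and not above a set upper limit, about 1 call in 100 departs from these limits; inconclusive = activation of 40% to 60%, or above that upper limit; inactive = activation under 40%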; note: 0% is about no effect
Target sequence (O75388 whole entry, looked up): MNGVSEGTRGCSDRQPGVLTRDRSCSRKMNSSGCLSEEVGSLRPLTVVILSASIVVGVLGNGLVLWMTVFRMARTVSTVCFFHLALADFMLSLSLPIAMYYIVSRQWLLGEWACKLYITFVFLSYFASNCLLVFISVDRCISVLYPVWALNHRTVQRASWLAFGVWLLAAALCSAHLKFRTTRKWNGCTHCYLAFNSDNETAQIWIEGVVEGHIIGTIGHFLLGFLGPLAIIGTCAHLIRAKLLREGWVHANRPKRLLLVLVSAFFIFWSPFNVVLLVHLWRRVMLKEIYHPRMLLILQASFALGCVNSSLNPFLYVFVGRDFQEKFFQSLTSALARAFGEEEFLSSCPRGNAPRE
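Agonism was scored as beta-arrestin recruitment to ProLink-fused GPR32 in stably transfected CHO-K1 cells, giving a chemiluminescent beta-Gal signal; compounds were incubated 90 min at 37 °C.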
p53null 39C tox – selectivity test: cytotoxicity in p53 null cells, nonpermissive temperature | H1299 p53-null (neo) cells, 39C, ATPlite viability, 24 h | Potency, µM (doses to about 46.1 µM), inactives show at the top dose activity, negative = cell killing, usual class: cytotoxic | 55,000 tested, 0.97% active;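 note: potency is the fitted concentration of half-maximal effect; 0% = DMSO only and -100% = full killing by 100 µM tamoxifen; nearly all actives have a fitted effect of over 50% in size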
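Following overnight plating at 37C (600 cells/well), H1299-neo or H1299-p53A138V cells are dosed up to 46 uM. Incubation lasts 24 hr at 39C before ATP detection.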
Numbers without * were called inactive; ? = inconclusive; nt = no result given; ! = repeats disagree; [ ] = another dose, or the depositor's remark. Rows were chosen to be rich in hits. Some 3.9% of all compounds tested hit in one or more screens of this group. Unless noted, calls come from the whole dose curve; as a rule, active = well fitted curve in the direction sought with a large enough effect; inconclusive = small, poorly fitted or top-dose-only effect, or another doubt; inactive = no such curve, though single readings can be large; an effect the other way counts as inactive or inconclusive.

SMILES	HTT-AS promoter	p53null 32C tox	HTT prom inh	DRV1 agonist	p53null 39C tox
Cc1nc2cc(-c3ccccc3)nn2c(C)c1CCC(=O)N1CCN(c2ccccc2)CC1	-67%	-7%	2.5µM*	0	-17%
COc1ccc(CNC(=O)c2cc(-c3cccc(Cl)c3)on2)cc1	nt	-1%	nt	66*	-8%
CC(C)(C)n1ncc2c(=O)n(CC(=O)c3ccccc3)cnc21	nt	-16%	nt	nt	13µM*
Clc1cccc(-n2ncc3c(NC4CCCCC4)ncnc32)c1	?	?	-27%	109*	?
C[C@@H](NCc1cc2ccccc2[nH]1)c1cccc2ccccc12	-8%	nt	-10%	nt	nt
COc1ccc(C2CC(=O)N(Cc3ccc(F)cc3)c3ccccc3S2)cc1OC (configuration not stated)	-15%	20%	-8%	14	10%
Cc1ccccc1OC(=O)c1cc(-c2ccc3c(c2)OCCO3)on1	-3%	?	-6%	-7	?
O=C(Nc1nnc(S(=O)(=O)N2CCCc3ccccc32)s1)c1cccc(Cl)c1	-91%	-1%	?	74*	-7%
Cc1ccc(NS(=O)(=O)c2ccc3[nH]c4c(c3c2)CCCCCC4)cc1Cl	-49%	61%	?	19	15%
CCOC(=O)N1CCC(n2c(=O)[nH]c3cc(Cl)ccc32)CC1	-77%	nt	?	72*	nt
Cc1ccc(NC(=O)Nc2cc(C(F)(F)F)ccc2F)cc1Nc1ccc2c(c1)NC(=O)C2=Cc1ccc[nH]1	-37%	nt	?	nt	nt
Cc1ccc(Cl)cc1-n1ncc2c(NC3CCCCC3)ncnc21	-12%	-2%	?	68*	-5%
CN(C)CCN1C(=O)c2cccc3cc(N)cc(c23)C1=O	-43%	nt	?	nt	nt
Cc1ccc(N(C)C(CNS(=O)(=O)c2ccccc2)c2ccccc2)cc1 (configuration not stated)	-21%	25%	?	-8	14µM*
Cc1ccc(Cc2cn3cc(-c4ccccc4)nc3s2)cc1	-31%	?	?	8	?
CC(C)CN(c1ccccc1)S(=O)(=O)c1nnc(NC(=O)c2ccco2)s1	-49%	?	-18%	-3	2µM*
COC(=O)[C@@H]1[C@H]2C[C@@H]3c4[nH]c5ccccc5c4CCN3C[C@@H]2CC[C@@H]1O	-2%	nt	1%	nt	nt
O=S(=O)(Nc1ccc(O)c(Sc2nc3ccccc3s2)c1)c1cccc2ccccc12	nt	nt	nt	nt	14%[1.84 µM]
O=C(Nc1nnc(S(=O)(=O)N2CCCCC2)s1)c1ccc(F)cc1	-13%	21%	-9%	13	10%
CSc1oc(-c2ccc(F)cc2)nc1S(=O)(=O)c1ccccc1	nt	-1%	nt	nt	26%
Cc1ccc(CN2CCCn3nc(C(=O)NCc4ccc(OC(C)C)cc4)cc3C2=O)cc1	-23%	10%	18µM*	25	11%
CCC[C@@H](C=O)NC(=O)[C@H](CC(C)C)NC(=O)[C@H](CC(C)C)NC(=O)OCc1ccccc1	-60%	nt	?	nt	nt
COc1ccc(CN2CCN(C(c3ccc(F)cc3)c3ccc(F)cc3)CC2)c(OC)c1OC	-27%	nt	-26%	78*	nt
CCn1cc(C(=O)N2CCN(c3cccc(C)c3C)CC2)c2cc(OC)c(OC)cc2c1=O	-19%	18%	-16%	76*	-5%
CCc1cnn2c(NCc3ccc[n+]([O-])c3)cc(N3CCCC[C@@H]3CCO)nc12	-38%	nt	?	nt	nt
SMILES	HTT-AS promoter	p53null 32C tox	HTT prom inh	DRV1 agonist	p53null 39C tox
CC(C)n1cnc2c(NCCCCCCNC(=O)OC(C)(C)C)nc(NCCO)nc21	-31%	nt	-26%	nt	nt
CC(=O)c1ccc(NS(=O)(=O)c2ccc3c(c2)NC(=O)CCS3)cc1	-19%	0%	-10%	-10	-3%
CCCCCCCC/C=C\CCCCCCCC(=O)NCc1ccc(O)c(OC)c1	-9%	nt	-2%	75*!	nt
Cc1ccc(-c2cc(NC(=O)COc3ccc(Cl)c(C)c3)on2)cc1	33%	-3%	1%	10	16%
COc1cccc2c1C(=O)c1c(O)c3c(c(O)c1C2=O)C[C@@](O)(C(=O)CO)C[C@@H]3O[C@H]1C[C@H](N)[C@H](O[C@@H]2CCCCO2)[C@H](C)O1	-34%	nt	-29%	-36	nt
CC(=O)c1cccc(NS(=O)(=O)c2ccc3[nH]c4c(c3c2)CCCCCC4)c1	-31%	18%	?	100*	3%
Cc1ccc(S(=O)(=O)CCC(=O)N2CCN(c3nc4c(C)c(Cl)ccc4s3)CC2)cc1	-15%	-4%	-25%	26	21%
CCc1ccc(OCC(=O)Nc2ccc(Cl)c(-c3nc4ncccc4o3)c2)cc1	?	-4%	36%	118*	-13%
CCOc1ccc(NC(=O)CSc2oc(-c3ccc(C)cc3)nc2S(=O)(=O)c2ccc(C)cc2)cc1	-19%	13µM*	-17%	-6	13µM*
COc1ccc(-n2nc3c(N4CCCC(C(=O)NCCc5ccccc5C)C4)nnc(C)c3c2C)cc1 (configuration not stated)	-22%	-6%	-18%	-7	-7%
CCCCOC(=O)CCCCCCCCC(=O)OCCCC	2%	nt	7%	-11	nt
CC(C)C[C@H](NC(=O)c1cc2ccccc2s1)C(=O)N1CCN(C(=O)[C@H](CO)NS(=O)(=O)c2ccc(Cl)cc2Cl)CC1	-24%	nt	-28%	nt	nt
CC1CCn2c(nc3cc(C(=O)NCCc4ccc(Cl)cc4)ccc32)C1 (configuration not stated)	-2%	-1%	-6%	-7	2%
COc1ccc(OC)c2sc(N3CCN(C(=O)C(C)(C)C)CC3)nc12	18%	13µM*	7%	9	11µM*
CCOC(=O)C1CCCN(C(=O)c2cc3c(Cl)nc4ccccc4c3s2)C1 (configuration not stated)	-84%	-4%	5µM*	21	-14%
Nc1cccc(-c2csc(NC(=O)CCCCCCC(=O)NO)n2)c1	nt	nt	200%	nt	nt
Cc1ccc(-c2nc(C)c(CCNS(=O)(=O)c3ccc(F)c(C(F)(F)F)c3)s2)cc1	-12%	-1%	-15%	63*	6%
O=C(NCC(c1ccccc1)c1ccccc1)c1nn(-c2ccccc2F)nc1CO	-37%	-5%	4µM*	-16	-19%
CC(=O)N/N=C/c1ccc([N+](=O)[O-])o1	4%	nt	9%	68*	nt
CCC1CCc2nc3sc(C(=O)Nc4ccc(C)cc4C)c(N)c3cc2C1 (configuration not stated)	-10%	-1%	-10%	69*	35%
